About 83,000 compounds went through this panel and 20% of them were active in at least one assay; those are over-represented in the sample as a whole.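 Testing used 96-well plates and a 48-hour single-concentration exposure. Example: -40 means 40% of the starting cells died.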 Activity calls are given as the source filed them. The calls were made as follows: active = growth percent below 10; inactive = the rest.
What was measured:
Experiment in all cases: NCI-60 one-dose screen, 48 h (100 = growth as untreated, 0 = no growth, -100 = all killed)
Conditions in all cases: 10 µM unless noted
DU-145 prostate = test system: DU-145 prostate
K-562 leukemia = test system: K-562 leukemia
MALME-3M melanoma = test system: MALME-3M melanoma
MDA-MB-231 breast = test system: MDA-MB-231 breast
RXF 393 renal = test system: RXF 393 renal
SF-268 CNS = test system: SF-268 CNS
SF-295 CNS = test system: SF-295 CNS
SF-539 CNS = test system: SF-539 CNS
UACC-257 melanoma = test system: UACC-257 melanoma
M14 melanoma = test system: M14 melanoma
HCT-15 colon = test system: HCT-15 colon
HT29 colon = test system: HT29 colon
SNB-75 CNS = test system: SNB-75 CNS
SNB-19 CNS = test system: SNB-19 CNS
U251 CNS = test system: U251 CNS
PC-3 prostate = test system: PC-3 prostate
SK-MEL-5 melanoma = test system: SK-MEL-5 melanoma
UACC-62 melanoma = test system: UACC-62 melanoma
LOX IMVI melanoma = test system: LOX IMVI melanoma
SK-MEL-28 melanoma = test system: SK-MEL-28 melanoma

Measured: growth

C=CCn1c(SCC(=O)Nc2ccc(C(=O)/C=C/c3ccc(Cl)cc3)cc2)nnc1-c1cc(OC)c(OC)c(OC)c1
inactive: DU-145 prostate 100% | K-562 leukemia 83.8% | MALME-3M melanoma 115% | MDA-MB-231 breast 80.5% | RXF 393 renal 90.8% | SF-268 CNS 87.8% | SF-295 CNS 94.3% | SF-539 CNS 96.4% | UACC-257 melanoma 95.8% | M14 melanoma 93.9% | HCT-15 colon 89.7% | HT29 colon 97.4% | SNB-75 CNS 86.2% | SNB-19 CNS 85.3% | U251 CNS 90.7% | PC-3 prostate 75.2% | SK-MEL-5 melanoma 63.5% | UACC-62 melanoma 70.4% | LOX IMVI melanoma 91.8% | SK-MEL-28 melanoma 106%

COc1ccc2nc3nc4ccc[nH]c4cc3c2c1
inactive: DU-145 prostate 88.3% | K-562 leukemia 99.6% | MALME-3M melanoma 90% | MDA-MB-231 breast 98% | RXF 393 renal 101% | SF-268 CNS 84.5% | SF-295 CNS 112% | SF-539 CNS 94% | UACC-257 melanoma 115% | M14 melanoma 101% | HCT-15 colon 82.9% | HT29 colon 97.7% | SNB-75 CNS 82.5% | SNB-19 CNS 105% | U251 CNS 94.8% | PC-3 prostate 93.2% | SK-MEL-5 melanoma 88.6% | UACC-62 melanoma 105% | LOX IMVI melanoma 95.1% | SK-MEL-28 melanoma 110%

O=C(CCl)N1CCCc2ccccc21
inactive: DU-145 prostate 97.7% | K-562 leukemia 101% | MALME-3M melanoma 98.3% | MDA-MB-231 breast 99.5% | RXF 393 renal 89.1% | SF-268 CNS 94.9% | SF-295 CNS 95.7% | SF-539 CNS 103% | UACC-257 melanoma 107% | M14 melanoma 93.9% | HCT-15 colon 99.8% | HT29 colon 103% | SNB-75 CNS 72.6% | SNB-19 CNS 100% | U251 CNS 105% | PC-3 prostate 96.8% | SK-MEL-5 melanoma 95.7% | UACC-62 melanoma 94.3% | LOX IMVI melanoma 99.6% | SK-MEL-28 melanoma 103%

[2H]c1cc2c(c([2H])c1F)/C(=C/c1[nH]c(C)c(C(=O)NCCN(CC)CC)c1C)C(=O)N2
inactive: DU-145 prostate 34.6% | K-562 leukemia 55.3% | MALME-3M melanoma 10.8% | MDA-MB-231 breast 67.7% | RXF 393 renal 25% | SF-268 CNS 57.7% | SF-295 CNS 85.1% | SF-539 CNS 45.3% | UACC-257 melanoma 69.2% | M14 melanoma 20.6% | HCT-15 colon 29.9% | HT29 colon 19% | SNB-75 CNS 50.4% | SNB-19 CNS 85.4% | U251 CNS 66.5% | PC-3 prostate 28.3% | SK-MEL-5 melanoma 51% | UACC-62 melanoma 67% | LOX IMVI melanoma 26.5% | SK-MEL-28 melanoma 64.7%

O=C(O)c1cn(C2CC2)c2cc(N3CCN(Cc4nnc(Nc5ccccc5)o4)CC3)c(F)cc2c1=O
inactive: DU-145 prostate 103% | K-562 leukemia 84.4% | MALME-3M melanoma 89.1% | MDA-MB-231 breast 109% | RXF 393 renal 118% | SF-268 CNS 90.2% | SF-295 CNS 102% | SF-539 CNS 99.4% | UACC-257 melanoma 106% | M14 melanoma 95.7% | HCT-15 colon 101% | HT29 colon 93.8% | SNB-75 CNS 82.2% | SNB-19 CNS 108% | U251 CNS 105% | PC-3 prostate 105% | SK-MEL-5 melanoma 106% | UACC-62 melanoma 100% | LOX IMVI melanoma 87.9% | SK-MEL-28 melanoma 100%

OCCNc1nc(NCCO)nc(Nc2ccc(C3=NN(c4ccc(Cl)cc4)C(c4ccc(Cl)cc4)C3)cc2)n1 (stereo not given)
active: RXF 393 renal -26.1%
inactive: DU-145 prostate 51.9% | K-562 leukemia 13.3% | MALME-3M melanoma 70.1% | MDA-MB-231 breast 63.7% | SF-268 CNS 53% | SF-295 CNS 12.2% | SF-539 CNS 36.6% | UACC-257 melanoma 72.9% | M14 melanoma 63.9% | HCT-15 colon 48.4% | HT29 colon 30.5% | SNB-75 CNS 51.1% | SNB-19 CNS 78.1% | U251 CNS 43% | PC-3 prostate 32.8% | SK-MEL-5 melanoma 78.2% | UACC-62 melanoma 77.9% | LOX IMVI melanoma 28.2% | SK-MEL-28 melanoma 54.4%

Nc1c(C(=O)Nc2ccccc2Cl)sc2nc3c(cc12)CN(Cc1ccccc1)CC3
inactive: DU-145 prostate 94% | K-562 leukemia 99% | MALME-3M melanoma 75.5% | MDA-MB-231 breast 105% | RXF 393 renal 110% | SF-268 CNS 81.5% | SF-295 CNS 100% | SF-539 CNS 102% | UACC-257 melanoma 128% | M14 melanoma 107% | HCT-15 colon 95.7% | HT29 colon 101% | SNB-75 CNS 113% | SNB-19 CNS 109% | U251 CNS 114% | PC-3 prostate 104% | SK-MEL-5 melanoma 97.7% | UACC-62 melanoma 101% | LOX IMVI melanoma 99.7% | SK-MEL-28 melanoma 102%

COc1ccc(Sc2[nH]c(C(C)=O)c3ccccc23)cc1
inactive: DU-145 prostate 89.4% | K-562 leukemia 11.9% | MALME-3M melanoma 74% | MDA-MB-231 breast 83.3% | RXF 393 renal 69.1% | SF-268 CNS 73.2% | SF-295 CNS 93.4% | SF-539 CNS 72.2% | UACC-257 melanoma 84.1% | M14 melanoma 62.3% | HCT-15 colon 53.9% | HT29 colon 47.6% | SNB-75 CNS 48.1% | SNB-19 CNS 67.1% | U251 CNS 76% | PC-3 prostate 52.1% | SK-MEL-5 melanoma 45.1% | UACC-62 melanoma 47.1% | LOX IMVI melanoma 71.9% | SK-MEL-28 melanoma 84.1%

Source: PubChem BioAssay (NCI)
